Where “and” joins values, the source holds several entries; their conditions need not be identical. Equal entries are not always repeated.
System: HNSC
Assay: growth inhibition (% activity, log2 RLU normalised to DMSO / staurosporine); higher = more growth inhibition
Conditions: 33 µM
How it was run: (§1)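 Cells (pHGG lines and H9-derived neural stem cells) were plated on Geltrex-coated 384-well plates and exposed to approved drugs at a single final concentration of about 33 μM, in triplicate, for 7 days at 37 °C, 5% CO2. Log2-transformed CellTiter-Glo luminescence was normalised per plate to % activity between solvent and positive control wells, and the growth-inhibition value is the median over replicates.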

SMILES | growth inhibition
C[C@@H](NCCCc1cccc(C(F)(F)F)c1)c1cccc2ccccc12 | 49.7%
Clc1ccc2c(c1)CCc1cccnc1C2=C1CCNCC1 | 0.109%
CCc1cc(C(N)=S)ccn1 | -5.37%

System: SUDIPGIV (diffuse intrinsic pontine glioma line)
Assay: as above
Conditions: 33 µM
How it was run: as §1

SMILES | growth inhibition
CCN[C@H]1CN(CCCOC)S(=O)(=O)c2sc(S(N)(=O)=O)cc21 | -0.244%
C=C1CCC(O)CC1=CC=C1CCCC2(C)C1CCC2C(C)CCCC(C)(C)O (stereo unspecified) | 3.43%
O=c1c(-c2ccc(O)cc2)coc2cc(O)ccc12 | -0.853%
CC(C)Cc1ccc(C(C)C(=O)O)cc1 (stereo unspecified) | -1.49% and -4.48%
Cn1c(CNc2ccc(C(=N)N)cc2)nc2cc(C(=O)N(CCC(=O)O)c3ccccn3)ccc21 | 1.54%
CC(C)C[C@H](NC(=O)[C@H](CCc1ccccc1)NC(=O)CN1CCOCC1)C(=O)N[C@@H](Cc1ccccc1)C(=O)N[C@@H](CC(C)C)C(=O)[C@@]1(C)CO1 | 55%
C[N+](C)(C)CCCCCC[N+](C)(C)C | -2.32%
COc1cc(/C=C/C(=O)N2CCN(CC(=O)N3CCCC3)CC2)cc(OC)c1OC | 0.556%
O=C(CCCN1CC=C(n2c(=O)[nH]c3ccccc32)CC1)c1ccc(F)cc1 | -2.04%
Cc1nnc(C(C)C)n1C1C[C@H]2CC[C@@H](C1)N2CC[C@H](NC(=O)C1CCC(F)(F)CC1)c1ccccc1 (stereo in doubt) | -0.251%
CCCCC(=O)N(Cc1ccc(-c2ccccc2-c2nnn[nH]2)cc1)[C@H](C(=O)O)C(C)C | 4.24%
CCN(CC)C(=O)/C(C#N)=C/c1cc(O)c(O)c([N+](=O)[O-])c1 | -1.01%
CN1CCC(=C2c3ccccc3C=Cc3ccccc32)CC1 | 3.58%

Source: the supplement of paper PMC8253809
